# According to PubChem BioAssay (EPA / NIEHS):
# The source made the active and inactive calls. The calls were made as follows: active = hit-call score of the fitted dose curve at least 0.9, where 1 is the maximum; inactive = score below 0.9.
# Tests used:
# [1] = read-out: Fatty acid synthase (Homo sapiens) (UniProt P49327); assay: LTEA_HepaRG_FASN: Life Technologies and Expression Analysis (LTEA) Assay for Fatty Acid Synthase (FASN) using HepaRG (AID 2283448); settings: mRNA level, 48 h; actives raise or lower the signal
# Summary of the method: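 FASN transcript measured by TaqMan qRT-PCR, normalised to three housekeeping genes, after 48 h chemical exposure of HepaRG cells. Eight-point half-log series from 100 uM in 0.5% DMSO, duplicates; gain or loss fitted against vehicle.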
# [2] = read-out: Cyclin D2 (CCND2), CCND2 (gene 894); assay: LTEA_HepaRG_CCND2: Life Technologies and Expression Analysis (LTEA) Assay for Cyclin D2 (CCND2) using HepaRG (AID 2283449); settings: mRNA level, 48 h; actives raise or lower the signal;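 also: CCND2 transcript measured by TaqMan qRT-PCR and normalised to three housekeeping genes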
# Summary of the method: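 HepaRG, 48 h dosing, 8-pt half-log curve from 100 uM, 0.5% DMSO; duplicate wells. Readout: CCND2 transcript by microfluidic qRT-PCR, housekeeping-normalised; bidirectional fit vs DMSO baseline.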
# [3] = read-out: Cyclin Dependent Kinase Inhibitor 1A (CDKN1A), CDKN1A (gene 1026); assay: LTEA_HepaRG_CDKN1A: Life Technologies and Expression Analysis (LTEA) Assay for Cyclin Dependent Kinase Inhibitor 1A (CDKN1A) using HepaRG (AID 2283450); settings: mRNA level, 48 h; actives raise or lower the signal
# Summary of the method: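 Differentiated human HepaRG cells, pre-cultured 48 h, were exposed in duplicate for 48 h in serum-free induction medium to eight half-log concentrations up to 100 uM (0.5% DMSO). CDKN1A mRNA was measured by qRT-PCR, normalized to ACTB/GAPDH/POLR2A, bidirectionally fitted versus DMSO.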
# [4] = read-out: Cyclin D1 (CCND1), CCND1 (gene 595); assay: LTEA_HepaRG_CCND1: Life Technologies and Expression Analysis (LTEA) Assay for Cyclin D1 (CCND1) using HepaRG (AID 2283451); settings: mRNA level, 48 h; actives raise or lower the signal
# Summary of the method: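 Differentiated human HepaRG cells in serum-free induction medium were exposed 48 h to eight half-log concentrations up to 100 uM in 0.5% DMSO; mRNA quantified by TaqMan qRT-PCR, normalized to ACTB, GAPDH, POLR2A, fitted bidirectionally versus DMSO.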
# [5] = read-out: flavin-containing dimethylaniline monooxygenases 3 (FMO3), FMO3 (gene 2328); assay: LTEA_HepaRG_FMO3: Life Technologies and Expression Analysis (LTEA) Assay for flavin-containing dimethylaniline monooxygenases 3 (FMO3) using HepaRG (AID 2283453); settings: mRNA level, 48 h; actives raise or lower the signal;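 as to AC50: FMO3 transcript by TaqMan qRT-PCR normalized to ACTB GAPDH and POLR2A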
# Summary of the method: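 FMO3 transcript quantified by TaqMan qRT-PCR against three housekeeping genes after 48 h chemical exposure of HepaRG cells. Eight-point half-log series, top 100 uM, 0.5% DMSO vehicle; phenobarbital 1mM induction control; up- or down-regulation fitted.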
# [6] = read-out: Cytochrome P450 (CYP1A1), CYP1A1 (gene 1543); assay: LTEA_HepaRG_CYP1A1: Life Technologies and Expression Analysis (LTEA) Assay for Cytochrome P450 (CYP1A1) using HepaRG (AID 2283454); settings: mRNA level, 48 h; actives raise or lower the signal
# Summary of the method: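 Differentiated HepaRG cells in serum-free induction medium were exposed in duplicate for 48 h to eight half-log concentrations up to 100 uM in 0.5% DMSO. CYP1A1 mRNA was quantified by TaqMan qRT-PCR, normalized to ACTB, GAPDH and POLR2A.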
# [7] = read-out: CFLAR gene, CFLAR (gene 8837); assay: LTEA_HepaRG_CFLAR: Life Technologies and Expression Analysis (LTEA) Assay for CFLAR gene using HepaRG (AID 2283455); settings: mRNA level, 48 h; actives raise or lower the signal
# Summary of the method: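 qRT-PCR read-out (Fluidigm/TaqMan) of CFLAR mRNA, normalized to three housekeeping genes, in differentiated human HepaRG cells after 48 h chemical exposure; 8-point half-log series from 100 uM in 0.5% DMSO; bidirectional curve fitting versus DMSO.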
# [8] = read-out: Forkhead box O1 (FOXO1), FOXO1 (gene 2308); assay: LTEA_HepaRG_FOXO1: Life Technologies and Expression Analysis (LTEA) Assay for Forkhead box O1 (FOXO1) using HepaRG (AID 2283456); settings: mRNA level, 48 h; actives raise or lower the signal
# Summary of the method: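 HepaRG, 48 h exposure, 8-pt half-log series from 100 uM in 0.5% DMSO, duplicates; Fluidigm qRT-PCR mRNA, housekeeping-normalised; bidirectional fit vs DMSO baseline.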
# [9] = read-out: growth arrest and DNA damage 45 (GADD45A), GADD45A (gene 1647); assay: LTEA_HepaRG_GADD45A: Life Technologies and Expression Analysis (LTEA) Assay for growth arrest and DNA damage 45 (GADD45A) using HepaRG (AID 2283458); settings: mRNA level, 48 h; actives raise or lower the signal
# Summary of the method: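 GADD45A expression was measured by TaqMan qRT-PCR against three housekeeping genes (ACTB, GAPDH, POLR2A) after 48 h treatment of HepaRG cells. Eight-point half-log series up to 100 uM in 0.5% DMSO, run in duplicate.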
# [10] = CEETOX_H295R_TESTO: CeeTox H295R High-throughput Steroidogenesis Assay for Testosterone (TESTO) (AID 2283457); settings: actives raise or lower the signal;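 as to AC50: cells exposed to chemicals for 48 h before medium collection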
# Protocol: CEETOX_H295R is a cell-based, multiplexed-readout assay that uses H295R, a human adrenal gland cell line, with measurements taken at 48 hours after chemical dosing in a 96-well plate.CEETOX_H295R_TESTO is one of 23 assay component(s) measured or calculated from the CEETOX_H295R assay. It is designed to make measurements of hormone induction, a form of inducible reporter, as detected with […] by HPLC-MS-MS technology.Data from the assay component CEETOX_H295R_TESTO was analyzed into 1 assay endpoint. This assay endpoint, CEETOX_H295R_TESTO, was analyzed with bidirectional fitting relative to DMSO as the negative control and baseline of activity. Using a type of inducible reporter, gain or loss-of-signal activity using HPLC-MS-MS was used to understand synthesis of Testosterone in H295R cell line at 48hr of chemical exposure. To generalize the intended target to other relatable targets, this assay endpoint is annotated to the steroid hormone intended target family, where the subfamily is androgens.
# Cell culture and media preparation procedures were conducted in accordance with OECD Test No. 456 guidelines, with minor modifications. H295R cells (ATCC CRL-2128) were expanded for 5 passages and frozen in batches in liquid nitrogen. Prior to the steroidogenesis assay, H295R cells were thawed and passed at least 4 times. The maximum passage was 10. […] For steroid quantification, media samples were shipped to OpAns, LLC (Durham, NC) on dry ice, and samples were thawed to room temperature prior to liquid-liquid extraction. […] Steroid hormones were separated by HPLC, eluted using a reverse phase C18 gradient with electrospray positive ionization, followed by quantification by tandem mass spectrometry (MS/MS). Data were acquired on a MassHunter Workstation Acquisition version B03.01 (Agilent Technologies, Inc.) and processed using MassHunter Quantitative Analysis for QQQ. Accuracy was determined for each hormone analyte from 3 standards to determine upper and lower limits of quantification (ULOQ and LLOQ, respectively) using a 7-point standard curve. Precision and accuracy of the extraction and quantification methods were calculated as the percent relative standard deviation (%RSD) of the spiked standards and percent spiked standard recovered, respectively. […] Test medium was removed following chemical exposure, and cell viability was evaluated in the same wells by MTT. […] Absorbance was read at 570 and 650nm using a Packard Fusion microplate reader. Background correction of absorbance units was used to determine percent change relative to controls. […] When a test chemical reduced cell viability to 20% - 70%, the test chemical was diluted 10-fold and re-evaluated, but if cell viability was <20%, then the test chemical was diluted 100-fold and re-evaluated. […]
# Chain of Fatty acid synthase (Homo sapiens) (P49327 whole entry, looked up): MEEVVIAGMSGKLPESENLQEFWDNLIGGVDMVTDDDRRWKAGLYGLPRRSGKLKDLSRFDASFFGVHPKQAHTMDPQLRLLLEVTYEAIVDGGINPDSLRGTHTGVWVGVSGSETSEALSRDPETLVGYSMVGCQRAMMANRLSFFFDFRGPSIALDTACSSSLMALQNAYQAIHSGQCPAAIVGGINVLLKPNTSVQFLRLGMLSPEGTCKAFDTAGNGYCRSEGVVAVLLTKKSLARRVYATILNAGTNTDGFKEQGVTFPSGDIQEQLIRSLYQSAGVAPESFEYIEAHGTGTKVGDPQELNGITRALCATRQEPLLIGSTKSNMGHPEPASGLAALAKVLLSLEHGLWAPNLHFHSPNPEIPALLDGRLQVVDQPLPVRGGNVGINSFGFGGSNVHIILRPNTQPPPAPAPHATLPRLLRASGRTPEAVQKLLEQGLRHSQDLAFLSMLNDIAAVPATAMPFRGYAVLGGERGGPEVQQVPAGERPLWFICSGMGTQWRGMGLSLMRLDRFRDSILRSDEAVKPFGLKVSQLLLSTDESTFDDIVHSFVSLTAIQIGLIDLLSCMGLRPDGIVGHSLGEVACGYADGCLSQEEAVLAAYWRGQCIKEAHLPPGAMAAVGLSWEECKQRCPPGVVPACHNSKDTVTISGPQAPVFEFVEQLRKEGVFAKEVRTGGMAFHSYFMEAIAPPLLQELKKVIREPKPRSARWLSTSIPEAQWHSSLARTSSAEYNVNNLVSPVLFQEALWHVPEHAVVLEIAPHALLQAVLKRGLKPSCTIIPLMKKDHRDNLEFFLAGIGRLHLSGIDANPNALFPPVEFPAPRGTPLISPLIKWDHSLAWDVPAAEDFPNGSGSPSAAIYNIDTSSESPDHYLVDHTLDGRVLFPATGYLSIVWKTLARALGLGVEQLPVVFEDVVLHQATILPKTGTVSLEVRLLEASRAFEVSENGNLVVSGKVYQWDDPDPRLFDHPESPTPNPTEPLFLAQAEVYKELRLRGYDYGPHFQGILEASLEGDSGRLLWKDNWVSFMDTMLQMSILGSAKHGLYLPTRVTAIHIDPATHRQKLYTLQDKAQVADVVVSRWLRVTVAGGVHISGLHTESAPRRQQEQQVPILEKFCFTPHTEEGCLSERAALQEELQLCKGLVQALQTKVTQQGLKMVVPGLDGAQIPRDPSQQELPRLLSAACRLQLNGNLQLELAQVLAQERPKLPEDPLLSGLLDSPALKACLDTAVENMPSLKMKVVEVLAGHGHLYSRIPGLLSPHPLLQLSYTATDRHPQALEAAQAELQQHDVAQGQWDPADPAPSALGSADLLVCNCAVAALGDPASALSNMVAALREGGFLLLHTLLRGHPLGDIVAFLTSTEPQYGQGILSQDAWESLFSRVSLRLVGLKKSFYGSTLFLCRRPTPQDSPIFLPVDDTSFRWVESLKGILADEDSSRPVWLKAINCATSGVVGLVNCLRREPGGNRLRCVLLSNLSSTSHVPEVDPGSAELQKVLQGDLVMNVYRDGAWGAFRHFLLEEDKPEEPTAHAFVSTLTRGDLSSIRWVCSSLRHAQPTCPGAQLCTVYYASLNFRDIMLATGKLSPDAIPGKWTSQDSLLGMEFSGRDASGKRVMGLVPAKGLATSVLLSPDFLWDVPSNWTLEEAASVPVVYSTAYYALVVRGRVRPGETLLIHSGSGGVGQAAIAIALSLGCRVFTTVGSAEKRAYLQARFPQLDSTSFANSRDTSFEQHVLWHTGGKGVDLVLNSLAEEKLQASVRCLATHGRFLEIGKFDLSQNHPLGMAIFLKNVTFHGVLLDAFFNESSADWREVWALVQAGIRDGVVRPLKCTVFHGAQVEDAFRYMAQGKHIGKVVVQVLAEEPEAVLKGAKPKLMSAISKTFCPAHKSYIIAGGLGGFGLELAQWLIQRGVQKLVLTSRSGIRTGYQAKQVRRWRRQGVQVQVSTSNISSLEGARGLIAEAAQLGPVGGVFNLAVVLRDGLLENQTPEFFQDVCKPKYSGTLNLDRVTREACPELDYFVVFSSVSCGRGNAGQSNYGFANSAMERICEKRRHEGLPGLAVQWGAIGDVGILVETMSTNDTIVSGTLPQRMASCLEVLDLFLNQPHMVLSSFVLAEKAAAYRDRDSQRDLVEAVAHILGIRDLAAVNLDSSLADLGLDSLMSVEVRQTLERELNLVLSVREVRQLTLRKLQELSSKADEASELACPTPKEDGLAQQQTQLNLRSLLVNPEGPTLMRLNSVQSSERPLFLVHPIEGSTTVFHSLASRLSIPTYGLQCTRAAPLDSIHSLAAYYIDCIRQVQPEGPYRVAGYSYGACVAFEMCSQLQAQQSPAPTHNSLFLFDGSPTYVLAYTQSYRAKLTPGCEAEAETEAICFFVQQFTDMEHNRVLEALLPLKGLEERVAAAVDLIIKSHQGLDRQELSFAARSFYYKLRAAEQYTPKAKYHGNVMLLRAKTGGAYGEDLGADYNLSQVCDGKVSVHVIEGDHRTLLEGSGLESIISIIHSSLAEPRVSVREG
structure (smiles),measurement,setting,value
O=C(N[C@H]1CN2CCC1CC2)c1ccc2c(c1)OCCO2,outcome,[1],inactive
same,outcome,[2],inactive
same,outcome,[3],inactive
same,outcome,[4],inactive
same,outcome,[5],inactive
same,outcome,[6],inactive
same,outcome,[7],inactive
same,outcome,[8],inactive
same,outcome,[9],inactive
Clc1cccc(Cl)c1Cl,outcome,[1],inactive
same,outcome,[2],inactive
same,outcome,[3],inactive
same,outcome,[4],inactive
same,outcome,[5],inactive
same,AC50,[6],50 µM (active)
same,outcome,[7],inactive
same,outcome,[8],inactive
same,outcome,[9],inactive
COc1ccccc1N,outcome,[1],inactive
same,outcome,[2],inactive
same,outcome,[3],inactive
same,outcome,[4],inactive
same,outcome,[5],inactive
same,AC50,[6],68.2 µM (active)
same,outcome,[7],inactive
same,outcome,[8],inactive
same,outcome,[9],inactive
O=S1OC[C@@H]2[C@H](CO1)[C@]1(Cl)C(Cl)=C(Cl)[C@@]2(Cl)C1(Cl)Cl (stereo not given in full),AC50,[10],50 µM (active)
O=C(O)C1(c2ccc3c(c2)OC[C@H](Cc2ccc(-c4ccccc4)cc2)[C@H]3O)CCCC1,AC50,[1],50 µM (active)
same,outcome,[2],inactive
same,AC50,[3],80.2 µM (active)
same,outcome,[4],inactive
same,AC50,[5],81.8 µM (active)
same,AC50,[6],23.3 µM (active)
same,outcome,[7],inactive
same,AC50,[8],50 µM (active)
same,outcome,[9],inactive
Clc1cccc(Cl)c1,outcome,[1],inactive
same,outcome,[2],inactive
same,outcome,[3],inactive
same,outcome,[4],inactive
same,outcome,[5],inactive
same,AC50,[6],78.1 µM (active)
same,outcome,[7],inactive
same,outcome,[8],inactive
same,outcome,[9],inactive
CN(C)C(=S)S,outcome,[1],inactive
same,outcome,[2],inactive
same,outcome,[3],inactive
same,outcome,[4],inactive
same,outcome,[5],inactive
same,AC50,[6],64.4 µM (active)
same,outcome,[7],inactive
same,outcome,[8],inactive
same,outcome,[9],inactive
Cc1ccccc1OP(=O)(Oc1ccccc1C)Oc1ccccc1C,outcome,[10],inactive
N#Cc1cccnc1,outcome,[1],inactive
same,outcome,[2],inactive
same,outcome,[3],inactive
same,outcome,[4],inactive
same,outcome,[5],inactive
same,outcome,[6],inactive
same,outcome,[7],inactive
same,outcome,[8],inactive
same,outcome,[9],inactive
